The panel holds about 83,000 compounds, 20% with a hit somewhere; the sample as a whole holds those more often.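 How to read the values: 0–100, growth inhibition (40 = 60% inhibited); 0, no net growth; -100 to 0, cell death (-40 = 40% of starting cells died; -100 = all dead).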 Active and inactive are the calls of the source. The calls were made as follows: active = growth percent below 10; inactive = the rest.
The compounds below were run on SF-268 CNS (assay: NCI-60 one-dose screen, 48 h (100 = growth as untreated, 0 = no growth, -100 = all killed)). Conditions: 10 µM unless noted.

| Compound | growth |
| --- | --- |
| O=c1nc(-c2ccccc2)c2cc(-c3ccc(N4CCCC4)nc3)ccc2[nH]1 | 83.2% (inactive) |
| O=[N+]([O-])c1cccc(CN(Cc2cccc([N+](=O)[O-])c2O)c2ccccc2)c1O | 89.4% (inactive) |
| Oc1ccccc1-c1nc2c3ccccc3c3ccccc3c2o1 | 89.8% (inactive) |
| CN(C)CCCn1c2c(c3cc(-c4ccco4)ccc3c1=O)C(=O)c1ccccc1-2 | 72.3% (inactive) |
| COc1ccc(C2CC(c3ccc(OC)cc3O)=NN2c2ccc(S(N)(=O)=O)cc2)cc1 (stereo not drawn) | 50.5% (inactive) |
| Cc1c(Cl)cccc1NC(=O)c1sc2nc3c(cc2c1N)CCCCCC3 | 35.7% (inactive) |
| [2H]c1cc2c(c([2H])c1F)/C(=C/c1[nH]c(C)c(C(=O)NCCN(CC)CC)c1C)C(=O)N2 | 57.7% (inactive) |
| CC(=O)Oc1c2c(nc3c1c1ccccc1n3Cc1ccccc1)-c1ccccc1C2 | 93.2% (inactive) |
| C=C(C)[C@@H]1CC[C@]2(C(=O)n3ccnc3)CC[C@]3(C)[C@H](CC[C@@H]4[C@@]5(C)CCCNC(C)(C)[C@@H]5CC[C@]43C)[C@@H]12 | 59.4% (inactive) |
| CC(C)C[C@H](C(=O)O)N(C)C(=O)[C@@H]1CCCN1C(=O)[C@H](C)OC(=O)[C@H](CCC(N)=O)NC(=O)[C@@H]1CCC(=O)N1 | 97.4% (inactive) |
| COC(=O)CCc1cc(O)c2c(c1)[C@@H](C(=O)OC)[C@H](c1ccc(O)c(O)c1)O2 | 74.1% (inactive) |
| CCCCN(CCCC)CC(CN(CC)CC)OC(=O)Nc1ccccc1 (stereo not drawn) | 94.9% (inactive) |
| COC(=O)CCc1n(Cc2ccc3ccccc3c2)c2ccccc2[n+]1Cc1ccc2ccccc2c1 | 12.1% (inactive) |
| COc1ccc(Nc2nc(SCC(C)C)nc(-c3ccc(F)cc3)c2C#N)cc1 | 74.9% (inactive) |
| CCCS(=O)(=O)Nc1ccc(F)c(C(=O)c2c[nH]c3ncc(-c4ccc(OCCCC5CCCCN5)nc4)cc23)c1F (stereo not drawn) | 68.6% (inactive) |
| CC(=O)c1ccc(NC(=O)CSc2nnc(-c3cc(-c4ccc(C)cc4)nc4ccccc34)o2)cc1 | 55.2% (inactive) |
| Oc1ccc(CNNc2ccnc3c(O)cccc23)c2cccnc12 | 37.6% (inactive) |
| COc1ccc(-c2cs/c(=N\N=C\c3ccc(O)cc3O)n2/N=C/c2ccc(O)cc2O)cc1 | 4.27% (active) |
| c1ccc(-c2n(Cc3ccc4ccccc4n3)cc[n+]2Cc2ccc3ccccc3n2)cc1 | 41.8% (inactive) |

| Compound | growth |
| --- | --- |
| O=C1C(Cl)=C(NCCCN(CCCNC2=C(Cl)C(=O)c3ccccc3C2=O)C2=C(Cl)C(=O)c3ccccc3C2=O)C(=O)c2ccccc21 | 74.7% (inactive) |
| CCc1ccc(OCc2ccccc2C(=O)Nc2ccc3nc(C)cc(N)c3c2)cc1 | -82.5% (active) |
| CC1CCN(CCCCCOc2ccc3oc4cc(Cl)ccc4c(=O)c3c2)CC1 | 68.1% (inactive) |
| Nc1ccccc1NS(=O)(=O)c1ccc(Cl)cc1 | 93.5% (inactive) |
| COc1cc(C2=NNC(c3ccc(N(C)C)cc3)C2)cc(OC)c1OC (stereo not drawn) | 55.7% (inactive) |
| COc1cc(NC(=O)Nc2cnc(Nc3ccc(N4CCOCC4)cc3)nc2Oc2ccc(C(F)(F)F)cc2)cc(OC)c1 | 101% (inactive) |
| C=C(C)[C@@H]1CC[C@]2(C(=O)O)CC[C@]3(C)[C@H](CC[C@@H]4[C@@]5(C)C[C@@H](CC#Cc6ccc(Cl)cc6)C(=O)C(C)(C)[C@@H]5CC[C@]43C)[C@@H]12 | 74.1% (inactive) |
| Cc1cc(Nc2nc(SCc3ccc(C(=O)Nc4ccc(F)cc4N)cc3)nn3cccc23)n[nH]1 | 28.2% (inactive) |
| O=C(/C(=C/c1ccc([N+](=O)[O-])cc1)SCc1ccc(F)cc1)c1ccc(Cl)cc1 | 75.6% (inactive) |
| C#C[C@@]1(O)[C@@H](CO)O[C@@H](n2cc(Br)c3c(N)ncnc32)[C@@H]1O | 13.9% (inactive) |
| CC(=O)[C@@H]1CC[C@]2(C(=O)O)CC[C@]3(C)[C@H](CC[C@@H]4[C@@]5(C)Cc6c([nH]c7ccccc67)C(C)(C)[C@@H]5CC[C@]43C)[C@@H]12 | 63.4% (inactive) |
| CC[C@]12C=CCN3CC[C@@]4(c5cc(NC(=O)CCC(=O)O[C@H]6CC[C@H]7[C@@H]8CC[C@H]9CC(=O)CC[C@]9(C)[C@H]8CC[C@]67C)c(OC)cc5N(C)[C@H]4[C@@](O)(C(=O)OC)[C@@H]1OC(C)=O)[C@@H]32 | 74.3% (inactive) |
| CCCCCOC(=O)c1ccccc1O | 105% (inactive) |
| O=C1CCC23OC(c4ccccc4N12)C(O)C(O)C3O (stereo not drawn) | 96.6% (inactive) |
| N#Cc1c(NC(=O)c2cccs2)[n+]([O-])c2cc(C(F)(F)F)ccc2[n+]1[O-] | 105% (inactive) |
| Cc1[nH]c2ncnc(Oc3ccc(NC(=O)Nc4ccc(Cl)c(C(F)(F)F)c4)cc3)c2c1C | 53% (inactive) |
| c1cc(CNC23CC4CC(CC(C4)C2)C3)cc(C[N+](Cc2cccc(CNC34CC5CC(CC(C5)C3)C4)c2)(Cc2cccc(CNC34CC5CC(CC(C5)C3)C4)c2)Cc2cccc(CNC34CC5CC(CC(C5)C3)C4)c2)c1 (stereo not drawn) | 26.9% [42 µM] (inactive) |
| C[C@H]1[C@H](C)CC[C@]2(C(=O)OCCCC[P+](c3ccccc3)(c3ccccc3)c3ccccc3)CC[C@]3(C)C(=CC[C@@H]4[C@@]5(C)CC[C@H](OC(=O)C(Cl)Cl)C(C)(C)[C@@H]5CC[C@]43C)[C@H]12 | -31.8% (active) |
| O=C(Nc1nc(-c2ccccc2)cs1)c1cc(-c2ccc(Br)cc2)nc2ccccc12 | 53.8% (inactive) |
